Data reported in the supplement of paper PMC11732987, “Enantioselective OTUD7B fragment discovery through chemoproteomics screening and high-throughput optimisation” (Communications Chemistry, 2025).

Key:
Assay in all cases: log2 ratio of Biotin-Ahx-Ub-VS probe labelling (fragment/DMSO); higher = less target engagement (more negative = stronger competition), active = hit call of the paper (q ≤ 0.05, log2 ratio ≤ -1)
Conditions in all cases: compound concentration: 200 uM; treatment time: 3 h
USP34 = USP34 (UniProt Q70CQ2)
Method in brief: (§1)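 Labelling with Biotin-Ahx-Ub-VS (0.5 µM final, 1 h) followed a 3 h triplicate treatment of HEK293T lysate (495 µg per sample, Tris/CHAPS/IGEPAL buffer with protease inhibitors) with fragment at 200 µM or vehicle. Labelled DUBs were NeutrAvidin-enriched, digested with LysC and trypsin, and run by diaPASEF LC-MS/MS. The values, average log2 fragment/vehicle ratios by unpaired t-test, come from global-median-normalised Spectronaut label-free quantities. Proteins with ≥2 unique peptides were used.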

USP36 = molecular target: T1, USP36 (UniProt Q9P275)
T1 sequence (whole entry): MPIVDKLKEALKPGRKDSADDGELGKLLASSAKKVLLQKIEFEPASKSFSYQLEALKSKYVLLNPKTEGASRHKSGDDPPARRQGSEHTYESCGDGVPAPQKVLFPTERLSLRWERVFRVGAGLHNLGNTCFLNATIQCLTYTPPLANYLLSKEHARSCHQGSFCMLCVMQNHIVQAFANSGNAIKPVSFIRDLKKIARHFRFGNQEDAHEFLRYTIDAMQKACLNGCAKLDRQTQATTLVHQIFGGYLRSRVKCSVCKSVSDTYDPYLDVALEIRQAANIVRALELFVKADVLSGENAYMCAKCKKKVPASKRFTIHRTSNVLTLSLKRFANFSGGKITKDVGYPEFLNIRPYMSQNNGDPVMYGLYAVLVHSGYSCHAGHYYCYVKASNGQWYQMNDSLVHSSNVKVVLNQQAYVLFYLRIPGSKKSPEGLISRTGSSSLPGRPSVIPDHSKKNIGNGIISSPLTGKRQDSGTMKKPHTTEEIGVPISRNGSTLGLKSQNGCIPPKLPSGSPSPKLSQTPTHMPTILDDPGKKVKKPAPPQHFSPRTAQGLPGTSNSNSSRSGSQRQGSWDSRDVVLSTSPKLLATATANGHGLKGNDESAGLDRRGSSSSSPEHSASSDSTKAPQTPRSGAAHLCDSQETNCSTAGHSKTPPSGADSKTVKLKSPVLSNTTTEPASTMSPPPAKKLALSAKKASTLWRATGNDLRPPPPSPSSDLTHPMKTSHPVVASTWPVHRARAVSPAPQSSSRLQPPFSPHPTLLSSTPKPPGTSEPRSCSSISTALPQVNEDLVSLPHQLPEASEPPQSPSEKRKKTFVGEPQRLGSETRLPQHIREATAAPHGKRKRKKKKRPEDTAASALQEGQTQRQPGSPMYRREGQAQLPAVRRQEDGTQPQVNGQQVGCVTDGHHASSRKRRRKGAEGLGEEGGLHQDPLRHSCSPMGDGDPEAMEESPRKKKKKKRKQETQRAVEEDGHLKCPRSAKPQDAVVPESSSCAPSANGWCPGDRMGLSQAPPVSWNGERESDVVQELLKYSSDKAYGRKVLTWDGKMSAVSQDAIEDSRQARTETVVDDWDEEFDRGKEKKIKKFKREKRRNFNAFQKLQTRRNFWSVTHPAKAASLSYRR
Method in brief: as §1

USP38 = molecular target: T2, USP38 (UniProt Q8NB14)
T2 sequence (whole entry): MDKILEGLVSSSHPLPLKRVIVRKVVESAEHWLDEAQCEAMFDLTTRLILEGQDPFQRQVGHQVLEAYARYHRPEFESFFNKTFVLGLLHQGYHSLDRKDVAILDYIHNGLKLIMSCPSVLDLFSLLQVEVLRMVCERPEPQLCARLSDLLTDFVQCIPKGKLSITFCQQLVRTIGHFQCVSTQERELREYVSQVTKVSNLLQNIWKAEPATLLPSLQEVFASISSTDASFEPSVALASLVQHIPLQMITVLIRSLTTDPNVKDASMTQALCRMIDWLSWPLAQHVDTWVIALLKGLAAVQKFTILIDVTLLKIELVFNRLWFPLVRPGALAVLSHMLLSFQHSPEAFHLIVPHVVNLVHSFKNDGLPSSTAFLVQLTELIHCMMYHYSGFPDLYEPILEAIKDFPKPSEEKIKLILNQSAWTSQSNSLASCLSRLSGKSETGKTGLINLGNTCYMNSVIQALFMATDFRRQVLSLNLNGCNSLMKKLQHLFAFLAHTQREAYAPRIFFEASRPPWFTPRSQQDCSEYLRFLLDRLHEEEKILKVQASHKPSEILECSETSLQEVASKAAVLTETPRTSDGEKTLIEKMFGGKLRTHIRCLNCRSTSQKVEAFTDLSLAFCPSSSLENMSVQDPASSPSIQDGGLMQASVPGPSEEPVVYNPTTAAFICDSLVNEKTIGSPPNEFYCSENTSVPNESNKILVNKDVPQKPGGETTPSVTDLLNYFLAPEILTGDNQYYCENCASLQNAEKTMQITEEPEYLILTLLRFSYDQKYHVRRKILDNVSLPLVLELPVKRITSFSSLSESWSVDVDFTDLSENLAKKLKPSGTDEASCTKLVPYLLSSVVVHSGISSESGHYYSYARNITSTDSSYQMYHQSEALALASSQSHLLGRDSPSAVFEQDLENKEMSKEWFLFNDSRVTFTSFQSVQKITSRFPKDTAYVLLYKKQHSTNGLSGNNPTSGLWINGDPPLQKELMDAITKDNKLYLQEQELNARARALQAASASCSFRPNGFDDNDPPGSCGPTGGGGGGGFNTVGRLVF
Method in brief: as §1

USP39 = molecular target: T3, USP39 (UniProt Q53GS9)
T3 sequence (whole entry): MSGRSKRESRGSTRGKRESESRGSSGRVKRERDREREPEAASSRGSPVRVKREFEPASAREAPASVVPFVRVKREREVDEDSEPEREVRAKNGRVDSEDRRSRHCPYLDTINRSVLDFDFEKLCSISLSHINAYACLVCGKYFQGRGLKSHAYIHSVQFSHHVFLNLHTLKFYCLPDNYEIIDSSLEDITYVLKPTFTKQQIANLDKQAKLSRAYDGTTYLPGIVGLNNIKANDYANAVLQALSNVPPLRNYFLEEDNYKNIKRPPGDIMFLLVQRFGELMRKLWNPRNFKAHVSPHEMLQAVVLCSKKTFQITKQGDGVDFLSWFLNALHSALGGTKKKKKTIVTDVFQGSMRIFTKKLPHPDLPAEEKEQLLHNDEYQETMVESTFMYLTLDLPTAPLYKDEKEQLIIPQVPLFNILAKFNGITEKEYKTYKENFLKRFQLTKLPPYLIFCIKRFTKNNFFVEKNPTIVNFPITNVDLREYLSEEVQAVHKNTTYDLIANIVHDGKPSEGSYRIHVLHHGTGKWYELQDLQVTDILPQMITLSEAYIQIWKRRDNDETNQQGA
Method in brief: as §1

USP4 = molecular target: T4, USP4 (UniProt Q13107)
T4 sequence (whole entry): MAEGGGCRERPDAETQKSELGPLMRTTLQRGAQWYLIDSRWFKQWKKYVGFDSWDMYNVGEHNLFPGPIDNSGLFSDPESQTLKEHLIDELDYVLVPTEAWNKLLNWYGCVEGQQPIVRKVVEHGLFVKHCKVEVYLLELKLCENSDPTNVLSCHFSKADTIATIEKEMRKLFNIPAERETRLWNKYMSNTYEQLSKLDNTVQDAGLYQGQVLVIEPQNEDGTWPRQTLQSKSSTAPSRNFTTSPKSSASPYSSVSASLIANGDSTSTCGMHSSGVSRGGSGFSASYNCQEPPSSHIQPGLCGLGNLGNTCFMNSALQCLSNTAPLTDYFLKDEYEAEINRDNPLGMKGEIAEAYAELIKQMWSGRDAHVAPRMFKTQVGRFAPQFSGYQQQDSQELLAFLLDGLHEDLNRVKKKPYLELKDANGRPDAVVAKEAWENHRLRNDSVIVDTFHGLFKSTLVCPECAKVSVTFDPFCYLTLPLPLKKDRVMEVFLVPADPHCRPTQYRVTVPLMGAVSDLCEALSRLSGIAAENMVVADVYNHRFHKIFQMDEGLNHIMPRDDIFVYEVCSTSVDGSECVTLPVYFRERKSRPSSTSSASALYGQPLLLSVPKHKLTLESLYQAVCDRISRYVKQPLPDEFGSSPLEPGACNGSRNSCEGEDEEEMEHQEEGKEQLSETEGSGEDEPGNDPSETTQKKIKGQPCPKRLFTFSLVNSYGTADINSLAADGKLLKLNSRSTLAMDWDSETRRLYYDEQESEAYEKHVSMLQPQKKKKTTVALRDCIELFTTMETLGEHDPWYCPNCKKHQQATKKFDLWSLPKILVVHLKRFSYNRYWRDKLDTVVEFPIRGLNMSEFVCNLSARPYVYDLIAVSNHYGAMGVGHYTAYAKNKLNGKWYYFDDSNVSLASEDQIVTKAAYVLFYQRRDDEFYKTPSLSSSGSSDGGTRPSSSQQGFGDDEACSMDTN
Method in brief: as §1

Measured: log2 ratio of Biotin-Ahx-Ub-VS probe labelling

Sequence of USP34 (Q70CQ2 whole entry, the tested form may be a part): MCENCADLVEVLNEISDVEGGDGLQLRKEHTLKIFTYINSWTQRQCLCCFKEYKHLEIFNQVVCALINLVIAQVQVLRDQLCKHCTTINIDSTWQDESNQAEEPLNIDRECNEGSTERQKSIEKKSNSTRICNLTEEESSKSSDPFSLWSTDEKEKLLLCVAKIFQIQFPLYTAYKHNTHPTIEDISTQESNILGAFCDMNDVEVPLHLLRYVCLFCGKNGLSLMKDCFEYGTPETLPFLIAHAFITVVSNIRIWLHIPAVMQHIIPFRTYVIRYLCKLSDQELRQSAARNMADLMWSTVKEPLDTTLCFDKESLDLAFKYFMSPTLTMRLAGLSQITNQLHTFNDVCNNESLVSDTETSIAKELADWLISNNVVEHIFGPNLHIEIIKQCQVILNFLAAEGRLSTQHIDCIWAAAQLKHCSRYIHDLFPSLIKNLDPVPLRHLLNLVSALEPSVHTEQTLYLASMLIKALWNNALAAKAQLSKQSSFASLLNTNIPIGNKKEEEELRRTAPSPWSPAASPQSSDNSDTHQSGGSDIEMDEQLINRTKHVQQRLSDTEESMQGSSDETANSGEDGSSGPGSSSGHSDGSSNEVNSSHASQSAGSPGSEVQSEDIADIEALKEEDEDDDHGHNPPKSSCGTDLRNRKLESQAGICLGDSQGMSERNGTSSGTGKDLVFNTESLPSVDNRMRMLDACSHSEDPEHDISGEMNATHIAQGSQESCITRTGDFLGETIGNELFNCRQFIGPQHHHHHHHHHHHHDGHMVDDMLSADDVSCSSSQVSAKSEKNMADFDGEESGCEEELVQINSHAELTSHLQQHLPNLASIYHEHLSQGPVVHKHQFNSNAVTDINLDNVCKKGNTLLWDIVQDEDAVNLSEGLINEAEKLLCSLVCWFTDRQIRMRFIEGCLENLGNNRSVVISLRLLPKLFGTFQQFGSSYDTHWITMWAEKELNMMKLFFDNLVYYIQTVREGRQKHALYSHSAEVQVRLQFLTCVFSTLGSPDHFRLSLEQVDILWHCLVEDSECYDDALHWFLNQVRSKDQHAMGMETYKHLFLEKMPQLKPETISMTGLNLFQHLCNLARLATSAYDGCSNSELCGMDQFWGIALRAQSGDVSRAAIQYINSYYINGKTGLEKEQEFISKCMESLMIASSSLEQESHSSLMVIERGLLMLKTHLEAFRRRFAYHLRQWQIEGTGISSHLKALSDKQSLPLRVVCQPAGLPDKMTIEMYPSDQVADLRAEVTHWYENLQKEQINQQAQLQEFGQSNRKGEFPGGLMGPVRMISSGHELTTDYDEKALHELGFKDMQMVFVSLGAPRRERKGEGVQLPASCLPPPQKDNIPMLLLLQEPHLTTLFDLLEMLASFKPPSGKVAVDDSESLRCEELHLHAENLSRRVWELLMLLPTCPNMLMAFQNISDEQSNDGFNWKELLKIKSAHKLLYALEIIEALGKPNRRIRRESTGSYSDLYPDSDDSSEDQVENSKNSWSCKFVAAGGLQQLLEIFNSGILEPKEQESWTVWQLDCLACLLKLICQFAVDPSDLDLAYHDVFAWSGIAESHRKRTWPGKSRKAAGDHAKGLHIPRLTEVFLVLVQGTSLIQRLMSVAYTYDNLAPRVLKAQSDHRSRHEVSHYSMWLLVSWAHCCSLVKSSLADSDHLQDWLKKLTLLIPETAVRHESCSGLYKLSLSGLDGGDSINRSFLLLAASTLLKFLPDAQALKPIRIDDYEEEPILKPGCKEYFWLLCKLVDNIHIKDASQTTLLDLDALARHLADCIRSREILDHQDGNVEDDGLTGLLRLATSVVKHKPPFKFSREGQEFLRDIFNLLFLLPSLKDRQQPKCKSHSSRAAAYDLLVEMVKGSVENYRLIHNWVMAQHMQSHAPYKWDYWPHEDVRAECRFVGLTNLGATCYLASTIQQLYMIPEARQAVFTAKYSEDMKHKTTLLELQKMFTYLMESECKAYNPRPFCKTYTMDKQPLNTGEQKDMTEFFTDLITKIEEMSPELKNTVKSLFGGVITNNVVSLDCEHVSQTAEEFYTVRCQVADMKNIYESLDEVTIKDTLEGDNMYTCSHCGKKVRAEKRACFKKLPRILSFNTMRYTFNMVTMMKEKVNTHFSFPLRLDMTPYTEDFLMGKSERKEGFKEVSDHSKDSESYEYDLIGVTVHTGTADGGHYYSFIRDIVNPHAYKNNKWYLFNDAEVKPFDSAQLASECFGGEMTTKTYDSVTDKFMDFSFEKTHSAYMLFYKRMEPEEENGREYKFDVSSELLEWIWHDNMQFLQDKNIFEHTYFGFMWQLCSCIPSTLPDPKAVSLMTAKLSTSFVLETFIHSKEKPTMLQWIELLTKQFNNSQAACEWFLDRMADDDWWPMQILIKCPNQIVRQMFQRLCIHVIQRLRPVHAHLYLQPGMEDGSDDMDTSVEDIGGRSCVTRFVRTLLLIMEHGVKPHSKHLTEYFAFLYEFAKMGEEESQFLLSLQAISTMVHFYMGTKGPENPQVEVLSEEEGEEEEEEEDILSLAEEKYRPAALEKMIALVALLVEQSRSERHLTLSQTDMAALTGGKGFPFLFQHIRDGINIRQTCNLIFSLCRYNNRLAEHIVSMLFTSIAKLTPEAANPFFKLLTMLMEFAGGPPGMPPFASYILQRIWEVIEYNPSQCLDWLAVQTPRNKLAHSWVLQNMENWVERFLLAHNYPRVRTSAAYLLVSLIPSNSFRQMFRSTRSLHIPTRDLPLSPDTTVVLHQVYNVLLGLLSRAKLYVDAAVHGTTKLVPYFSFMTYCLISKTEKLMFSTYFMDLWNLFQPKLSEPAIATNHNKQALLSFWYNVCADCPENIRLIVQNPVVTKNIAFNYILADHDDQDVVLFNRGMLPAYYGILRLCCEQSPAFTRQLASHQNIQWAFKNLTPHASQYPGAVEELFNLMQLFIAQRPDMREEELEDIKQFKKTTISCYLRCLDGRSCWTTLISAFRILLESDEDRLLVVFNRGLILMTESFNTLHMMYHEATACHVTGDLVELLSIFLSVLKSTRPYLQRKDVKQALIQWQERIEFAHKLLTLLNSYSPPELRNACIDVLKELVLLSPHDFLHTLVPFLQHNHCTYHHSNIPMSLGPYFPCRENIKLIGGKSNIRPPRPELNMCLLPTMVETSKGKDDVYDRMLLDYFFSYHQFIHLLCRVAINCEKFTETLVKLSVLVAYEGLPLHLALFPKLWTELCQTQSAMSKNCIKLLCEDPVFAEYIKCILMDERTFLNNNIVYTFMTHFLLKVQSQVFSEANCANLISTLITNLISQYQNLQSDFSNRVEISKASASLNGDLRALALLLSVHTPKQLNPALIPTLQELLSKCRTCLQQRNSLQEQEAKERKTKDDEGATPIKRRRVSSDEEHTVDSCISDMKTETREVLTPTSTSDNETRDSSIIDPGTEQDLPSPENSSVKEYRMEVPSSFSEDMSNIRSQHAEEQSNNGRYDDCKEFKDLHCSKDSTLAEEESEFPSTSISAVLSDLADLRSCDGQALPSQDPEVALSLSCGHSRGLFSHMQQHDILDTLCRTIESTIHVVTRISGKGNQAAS

Cc1cc(C2CCCN2C(=O)CCl)nn1C.Cl (stereo not given)
inactive: USP34 -0.179 | USP36 -0.0531 | USP38 -0.227 | USP39 -0.281 | USP4 -0.154
